High-throughput results from PubChem.
The list is not random: actives were taken first. Their share in the collection is about 1.2%.
RN4220 kill: kills Staphylococcus aureus RN4220; inhibition, % (no concentration beside the values); S. aureus RN4220 growth, OD600, 16 h; 330,000 compounds, 0.33% hits; in the data active means inhibition above about 85%;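 further: plate controls were untreated cells for no effect and reference antibiotic for full effect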
BJeLR viability: BJeLR cell viability loss; BJeLR (HRASV12) viability, CellTiter-Glo ATP luminescence, 48 h; inhibition, % (test concentration not listed); 300,000 compounds, 0.17% hits; AID 1554; in the data active means inhibition above about 50%
ugtP null kill: kills S. aureus RN4220 lacking UgtP. S. aureus RN4220 ugtP deletion, OD600 growth, 16 h. growth inhibition, % (test concentration not listed). 330,000 compounds, 0.54% hits; in the data active means growth inhibition above about 68%;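 further: plate controls were untreated wells for no effect and antibiotic for full effect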
MazF activator: activators of E. coli MazEF toxin-antitoxin RNase. P0AE70. FAM/BHQ RNA-DNA oligo cleavage fluorescence, 5 h. activation, % at 20 µM. 350,000 compounds, 0.32% hits. AID 504720; in the data active means activation above about 50%
Target sequence (P0AE70 whole entry, looked up): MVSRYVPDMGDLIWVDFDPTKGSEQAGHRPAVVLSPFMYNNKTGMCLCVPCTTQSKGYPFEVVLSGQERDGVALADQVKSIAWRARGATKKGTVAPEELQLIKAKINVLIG
PriA SSB inh: K. pneumoniae PriA-SSBct interaction inhibition; AlphaScreen SSBct-PriA binding, biotinylated peptide; inhibition, % at 33 µM; 430,000 compounds, 0.6% hits; in the data active means inhibition mostly above about 37%, no sharp cut-off; inactive means mostly below about 20%;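 further: plate controls were negative control peptide for no effect and reference peptide for full effect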
* hit, by the source's call; i = inactive; . = not tested or not shown; ! = not active in a repeat.

SMILES	RN4220 kill	BJeLR viability	ugtP null kill	MazF activator	PriA SSB inh
CNCC(Cc1ccccc1)NCC(Cc1cccc2ccccc12)NCCc1ccc(C)cc1 (stereo unspecified)	101*	.	100*	.	.
CCCN1CCCc2cc(CCNC(=O)C(=O)Nc3c(C)cccc3C)ccc21	.	.	.	.	35
COC(=O)c1c(NC(=S)NNS(=O)(=O)c2ccc(OC)cc2OC)sc2c1CCCCCC2	-8	-1	92*	-1	15
COc1cc(-c2nc3ccc4ccccc4c3c3c2CCC3)cc(OC)c1O	-1	-14	62	9	24
Cc1nc2ccc(NC(=O)c3ccc(=O)[nH]c3)cc2s1	0	-5	2	8	-1
COc1ccccc1-n1ncc2c(C)nnc(SCC(=O)NCc3ccccc3Cl)c21	.	.	.	.	89*!
Cc1ccc(-c2nc(-c3ccccc3)no2)cc1	-1	11	0	1	0
O=C1c2ccccc2C2=Nc3ccccc3SC(c3ccc(Cl)cc3)C12 (stereo unspecified)	-7	-2	-23	14	53*
O=S(=O)(Nc1ccccc1F)c1ccc2nsnc2c1	8	3	-4	2	12
Cc1ccc(OC(=O)C2c3ccccc3Oc3ccccc32)cc1C	-1	-4	90*	-23	-23
O=C1/C(=C\c2cc(Br)cc(Br)c2O)SC(=S)N1Cc1ccccc1	100*	3	100*	-16	7
CC(C)c1ccc(OCC(=O)Nc2cccc3c2CCCC3)cc1	15	-3	96*	-2	-29
Nc1cc(O)c2ncccc2c1	.	.	.	.	140*
CC(=O)Nc1c(Cl)cc2c(c1Cl)C(=O)c1ccccc1-2	13	.	2	9	-6
Cc1ccc(-c2csc(NC(=O)CSc3nc4ccccc4c(=O)n3CCCN(C)C)n2)cc1	-13	10	-6	0	55*
Oc1c(Cl)c(Cl)c2ncccc2c1Cl	25	.	5	4	-1
CC(=O)NC(c1ccc(C)cc1)c1cc([N+](=O)[O-])c2cccnc2c1O (stereo unspecified)	64	15	64	-9	77
Cc1ccc(C(=O)Nc2cccc(-c3cnc4ccccc4n3)c2)cc1	2	1	3	5	-4
CN(C)CC(CCC(CN(C)C)C(O)(c1ccccc1)c1ccccc1)C(O)(c1ccccc1)c1ccccc1 (stereo unspecified)	-6	83*	4	15	8
COc1ccc(CN2CC(=O)N3[C@H]4c5ccccc5OC[C@@H]4[C@H](c4ccccc4)[C@]3(C)C2=O)cc1	.	.	.	52*	2
Cn1nnnc1SCCNCc1ccc(Cl)cc1	3	1	6	-1	-14
C=CCNC(=S)NN=C(C)c1ccccn1	-10	.	-4	.	-5
CC(=O)Nc1ccc(NS(=O)(=O)c2ccc(-c3cnc(C4CC4)o3)cc2)cc1	10	1	6	16	-3
COC(=O)CC(N)=C(C#N)C(=O)OC	.	.	.	.	-12
CCOC(=O)Cn1c(=NC(=O)c2ccno2)sc2cc(F)cc(F)c21	.	.	.	.	-6
SMILES	RN4220 kill	BJeLR viability	ugtP null kill	MazF activator	PriA SSB inh
O=C(NN=Cc1cccc2ccccc12)c1ccncc1	1	.	2	.	0
CCOC(=O)CN1C(=O)S/C(=C/c2ccc(N3CCCCC3)o2)C1=O	2	-4	-1	31	-1
CCCn1c(CC)nc([N+](=O)[O-])c1Sc1ncn[nH]1	.	.	.	-11	.
COc1ccc(C(=O)NC(=S)Nc2ccc(N3CCN(C(C)=O)CC3)cc2)cc1[N+](=O)[O-]	4	3	99*	10	-8
NS(=O)(=O)c1cccnc1Nc1ccc(Cl)c(Cl)c1	-1	0	-13	1	-7
CCn1c(=O)c([N+](=O)[O-])c(NCc2ccco2)c2ccccc21	1	5	-4	6	-4
COC(=O)CC1=C(C(=O)OC)C2(C(=O)N(C)c3ccccc32)C(C#N)=C(N)O1 (stereo unspecified)	98*	3	98*	3	-5
Oc1c(Cl)cc(Cl)cc1/C=N/c1nccs1	.	-2	.	10	.
Cc1ccc(C(c2ccc(C)o2)c2cccc([N+](=O)[O-])c2O)o1	-5	-2	52	0	45*
COc1ccc(C(=O)c2c[nH]c(C(=O)NCCCN3CCOCC3)c2)cc1	1	0	2	-2	-10
O=C(NC(Cc1c[nH]c2ccccc12)C(=O)O)c1ccc2c(c1)OCO2 (stereo unspecified)	1	9	3	12	-1
CC1CCC(C(C)C)C(OC(=O)C[n+]2cc(-c3ccc(Cl)cc3)n3c2CCCCC3)C1 (stereo unspecified)	100*	11	101*	13	-15
Cc1cc(NC(=O)/C(C#N)=C/c2ccc(-c3ccc(SC(F)F)cc3)o2)n(-c2ccccc2)n1	1	-2	-6	405*	-6
Nc1ccc2nc(-c3ccc(N)c(Cl)c3)[nH]c2c1	-7	2	1	13	44*
Cn1c(=O)cc(OCCCC(=O)NC2CCCC2)c2ccccc21	3	-4	9	2	-4
O=C(NCCn1ccnc1-c1ncccn1)Nc1c(F)cccc1F	.	.	.	.	86*
O=C(CN1C(=O)C2CCCCC2C1=O)Nc1nc(-c2ccccn2)cs1 (stereo unspecified)	6	2	-14	2	81*
CCc1ccccc1NC(=O)C1CCCN1S(=O)(=O)c1ccc(-c2ccc(=O)[nH]n2)s1 (stereo unspecified)	96*	2	88*	-1	-8
COc1cc(CNc2ccc3[nH]c(=O)[nH]c3c2)ccc1OCc1ccccc1	4	-3	12	9	41*
COc1ccc(C=NNC(=O)CCN2CCN(c3ccccc3)CC2)c(OC)c1OC	3	.	7	.	3
Cn1ncc(Cl)c1C(=O)Nc1cccc(Cl)c1	4	-2	-2	4	-21
COc1ccnc(CSC(N)=Nc2ccccc2C(F)(F)F)c1	52	-10	14	-2	5
CCCN1CCCc2cc(CCNS(=O)(=O)c3ccc(F)c(Cl)c3)ccc21	.	.	.	.	47*
c1ccc2c(C(c3ccc4c(c3)OCO4)c3c[nH]c4ccccc34)c[nH]c2c1	.	.	.	.	37*
COc1cc(OC)c(NC(=S)Nc2cccc(C(C)=O)c2)cc1Cl	13	0	-2	-1	6
SMILES	RN4220 kill	BJeLR viability	ugtP null kill	MazF activator	PriA SSB inh
O=C(NN=Cc1ccc(O)cc1)NC12CC3CC(CC(C3)C1)C2	11	.	-2	.	7
O=C(NCCCn1ccnc1)c1ccc(N2CCCCCC2)c([N+](=O)[O-])c1	3	71*	-2	6	33
O=C(/C=C/c1cccc2ccccc12)c1ccncc1	12	71*	-3	6	8
CN(C)CCCN(C(=O)c1ccn(C)n1)c1nc2c(F)cc(F)cc2s1	.	.	.	.	6
COc1ccc(OCCN(C)CC(=O)Nc2c(C)cccc2C)cc1	-1	-1	12	-1	-25
CN(C)S(=O)(=O)c1cccc(NC(=O)COC(=O)[C@H](Cc2ccccc2)NC(=O)c2ccco2)c1	3	.	7	8	8
